This note sets out measurements from PubChem BioAssay (NCATS).

Results filed as inconclusive are left out. A call without a number means that no potency is given here. Active and inactive are the calls of the source. The call rests on the fitted dose curve; in most records, active means well fitted inhibition curve with a large enough effect; inconclusive means small, poorly fitted or top-dose-only effect; inactive means flat fitted curve, though single readings scatter.

Sequence of Calcium and integrin-binding protein 1 (Homo sapiens) (Q99828 whole entry, looked up): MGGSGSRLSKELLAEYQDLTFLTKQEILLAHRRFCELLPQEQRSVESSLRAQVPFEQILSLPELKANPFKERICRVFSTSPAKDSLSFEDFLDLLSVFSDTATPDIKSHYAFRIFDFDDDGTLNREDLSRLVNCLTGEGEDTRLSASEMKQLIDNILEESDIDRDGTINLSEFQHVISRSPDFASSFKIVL

The experiment concerns the target Calcium and integrin-binding protein 1 (Homo sapiens) (UniProt Q99828). Put plainly: Primary qHTS for Identification of Calcium Integrin Binding Protein 1 (CIB1) Competitor (AID 1508620).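 Further: GST tagged CIB1 binding a fluorescein labelled alphaIIb integrin peptide tracer; top concentration of the series differs between compounds.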 The following applies: CIB1-GST / FITC-alphaIIb peptide fluorescence polarization; series mostly up to 57.7 µM. In outline: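 CIB1-GST (1 uM final) and compound incubated 15 min at room temperature before adding FITC-alphaIIb peptide tracer (100 nM final). Competition for binding read by fluorescence polarization (ex 480, em 540) after another 15 min at room temperature.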
For the molecule `C=C(C(=O)O)[C@@H]1CC=C2CCC[C@H](C)[C@@]2(C)C1`, the Potency result is “inactive”.

For the molecule `OC[C@H]1O[C@@H](Oc2ccc3c(c2)OC[C@H]2c4cc5c(cc4O[C@@H]32)OCO5)[C@H](O)[C@@H](O)[C@@H]1O`, the Potency entry was “inactive”.

For the molecule `Cn1c(=O)cc(N2CCCC(N)C2)n(Cc2ccccc2C#N)c1=O` (centres undefined), the Potency result is “inactive”.

As to `COc1cc(/C=C/C(=O)OC2CC(OC(C)=O)C(OC(C)=O)C3C2CCC2C(=O)OC(c4ccoc4)CC23C)ccc1O[C@@H]1O[C@H](CO)[C@@H](O)[C@H](O)[C@H]1O` (some centres undefined), the Potency result is “inactive”.

Consider `CCOC(=O)[C@H](CCc1ccccc1)CC1(C(=O)N[C@H]2CCc3ccccc3N(CC(=O)O)C2=O)CCCC1`, for which the Potency result was “inactive”.

As to `NC(Cc1c[nH]c2ccccc12)C(=O)NC(CCC(=O)O)C(=O)O` (centres undefined), the Potency result is “inactive”.

With `C=C1C(O[C@@H]2O[C@H](CO)[C@@H](O)[C@H](O)[C@@H]2O)CC2C(C)(C)C(O)CCC2(C)C1CC/C(C)=C\CO` (some centres undefined), the Potency entry is “inactive”.

As for `C=C(C)[C@@H](C)[C@H]1O[C@]23C[C@]4(CO2)C(CCC2[C@@]5(C)CC[C@H](O[C@@H]6OC[C@H](O)[C@H](O[C@@H]7O[C@H](CO)[C@@H](O)[C@H](O)[C@H]7O)[C@H]6O[C@@H]6O[C@@H](CO)[C@H](O)[C@H]6O)C(C)(C)C5CC[C@]24C)C3[C@@](C)(O)[C@@H]1OC(C)=O` (some centres undefined), the Potency entry is “inactive”.

In the case of `CC(C)(C)c1cc(CN2CCN(CC(O)c3ccc(Cl)cc3)CC2)cc(C(C)(C)C)c1O` (centres undefined), the Potency entry is “inactive”.

As for `C/C=C(\C)C(=O)O[C@@H](C)[C@H]1CC[C@]2(O)C3CCC4C[C@@H](OC5CC(OC)C(OC6CC(OC)C(OC7CC(OC)C(OC8OC(C)C(OC9OC(CO)C(O)C(O)C9O)C(OC)C8O)C(C)O7)C(C)O6)C(C)O5)CC[C@]4(C)C3[C@H](O)[C@@H](O)[C@]12C` (some centres undefined), the activity change, negative = inhibition was -0.005% [at 12.4 µM] (inactive).

Take `COc1cc(/C=C/C(=O)O[C@H]2[C@H](OC(=O)/C=C/c3cc(OC)c(O)c(OC)c3)O[C@H](CO[C@@H]3O[C@H](CO)[C@@H](O)[C@H](O)[C@H]3O)[C@@H](O)[C@@H]2O)ccc1O`: the Potency result is “inactive”.

For `COC(=O)C12C(=O)C(C)=C(O)C1(C)C(C)=CC1C34CCC(OC3=O)C(C)(C)C4CCC12C` (centres undefined), the Potency entry is “inactive”.

Regarding `O=C(O)[C@H]1CCCC[C@H]1C(=O)N1CCc2ccccc2[C@H]1CN1C(=O)c2ccccc2C1=O`, the Potency result was “inactive”.

For `CNC(=O)COC(=O)NCCC1CCN(c2cccc(C)n2)CC1`, the Potency result is “inactive”.

On to `C[C@@H]1O[C@@H](O[C@H]2[C@H](OC(=O)[C@]34CCC(C)(C)C[C@H]3C3=CCC5[C@@]6(C)C[C@H](O)[C@H](O[C@@H]7O[C@H](CO[C@@H]8OC[C@H](O)[C@H](O)[C@H]8O)[C@@H](O)[C@H](O)[C@H]7O)C(C)(C)C6CC[C@@]5(C)[C@]3(C)C[C@H]4O)OC[C@@H](O)[C@@H]2O)[C@H](O)[C@H](O[C@@H]2OC[C@](O)(CO)[C@H]2O)[C@H]1O[C@@H]1OC[C@H](O)[C@H](O[C@@H]2OC[C@@H](O)[C@H](O)[C@H]2O)[C@H]1O` (some centres undefined), for which the activity change, negative = inhibition was 1.69% [at 12.4 µM] (inactive).

With `C=C1CCC2(OC1)OC1CC3C4CC=C5CC(O)CC(O[C@@H]6OC[C@@H](O)[C@H](O)[C@H]6O)C5(C)C4CCC3(C)C1(O)C2C` (some centres undefined), the Potency result was “inactive”.

Consider `C[C@]12CCC[C@](C)(C(=O)O)C1CCC13C=C(CO)C(CCC12)C3` (some centres undefined), for which the Potency entry is “inactive”.

On to `CN1C(=O)c2ccccc2-n2c(nc3ccccc3c2=O)/C1=C/c1ccccc1`, for which the Potency entry was “inactive”.

Consider `COc1ccc2c(c1O)OC[C@H]1c3ccc(O)cc3O[C@@H]21`, for which the Potency result is “inactive”.

On to `C=CC(C)(C)C1(CC2NC(=O)C3CCCN3C2=O)C(=O)Nc2cc3c(cc21)C=CC(C)(C)O3` (centres undefined), for which the Potency result was “inactive”.

With `C=C(C(=O)OC)C1CCC2(C)C(O[C@@H]3O[C@H](CO)[C@@H](O)[C@H](O)[C@H]3O)CC(=O)C(C)C2C1O` (some centres undefined), the Potency entry is “inactive”.

Regarding `CCOc1cc2ncc(C#N)c(Nc3ccc(OCc4ccccn4)c(Cl)c3)c2cc1NC(=O)/C=C/CN(C)C`, the Potency result is “inactive”.

Turning to `CC(C)(OC1OC(CO)C(O)C(O)C1O)C1CCC(O)(CO)C2CC(O)C(C)(O)C2C1` (centres undefined), the Potency entry is “inactive”.

Consider `OC[C@H]1O[C@@H](Oc2cc(O)cc(-c3cc4ccc(O)cc4o3)c2)[C@H](O)[C@@H](O)[C@@H]1O`, for which the Potency result was “inactive”.

Take `COC1=CC(=O)C[C@@H](C)[C@]12Oc1cc(OC)cc(OC)c1C2=O`: the Potency entry is “inactive”.

For the molecule `C[C@@H]1CCC2C(C)(C)[C@H](O)CC[C@]2(C)[C@@]12Cc1c(O)cc3c(c1O2)CN(CCO)C3=O` (some centres undefined), the Potency result was “inactive”.

On to `CC(C)(O)c1ccc2c(c1)C(=O)CC1[C@](C)(CO)CCC[C@]21C` (some centres undefined), for which the Potency entry is “inactive”.

Take `c1nc(NC2CCCCCC2)c2cc(CNC[C@H]3CCCO3)sc2n1`: the Potency entry was “inactive”.

Regarding `CC(=O)c1cnc2ccc(-c3cc(Cl)c(O)c(Cl)c3)nc2c1NC1CCC(CN(C)C)CC1` (centres undefined), the Potency entry is “inactive”.

For `O=C(O)CCc1cc2ccoc2cc1O[C@@H]1O[C@H](CO[C@@H]2OC[C@](O)(CO)[C@H]2O)[C@@H](O)[C@H](O)[C@H]1O`, the Potency entry is “inactive”.

With `C=C1CC2(C(=O)O)CC1CCC2C1(C)CCCC2(C)C(=O)OC(O)C21` (centres undefined), the Potency entry is “inactive”.

Turning to `Cc1onc(-c2ccccc2)c1C(=O)N[C@@H]1C(=O)N2[C@@H]1SC(C)(C)[C@@H]2C(=O)O`, the Potency result is “inactive”.

As for `C[C@@H]1O[C@@H](O[C@@H]2[C@@H](O)[C@H](O[C@@H]3[C@@H](O)[C@@H](O)[C@H](O[C@H]4[C@H](OC(=O)[C@]56CCC(C)(C)C[C@H]5C5=CCC7[C@@]8(C)C[C@H](O)[C@H](O[C@@H]9O[C@@H](C)[C@H](O)[C@@H](O)[C@H]9O)[C@@](C)(CO)C8CC[C@@]7(C)[C@]5(C)C[C@H]6O)O[C@H](C)[C@H](O)[C@@H]4O)O[C@H]3C)OC[C@H]2O)[C@H](O)[C@H](O)[C@H]1O` (some centres undefined), the activity change, negative = inhibition was 1.34% [at 12.4 µM] (inactive).

As to `NCc1c[nH]c(=S)n1C1CCc2c(F)cc(F)cc2C1` (centres undefined), the Potency entry was “inactive”.

For `O=C(O[C@@H]1O[C@H](CO)[C@@H](O)[C@H](O)[C@H]1O)c1c(O)cc(O)cc1/C=C/c1ccccc1`, the Potency result is “inactive”.

`CC(=O)N(O)CCCCCN1C(=O)CCC1=O`: the Potency result is “inactive”.

For `C[C@H](NCc1ccc(OCc2ccccc2F)cc1)C(N)=O`, the Potency result was “inactive”.

As for `O=C(NN1CCCCC1)c1nn(-c2ccc(Cl)cc2Cl)c(-c2ccc(C#Cc3ccc(C(F)(F)F)cc3)s2)c1CNS(=O)(=O)N1CCCC1`, the Potency entry was “inactive”.

As to `CC1OC(OC2C(C)OC(OC3C(OC(=O)/C=C/c4ccc(O)cc4)C(CO)OC(OC4(COC(=O)/C=C/c5ccc(O)cc5)OC(CO)C(O)C4O)C3OC3OCC(O)(CO)C3O)C(O)C2O)C(O)C(O)C1O` (centres undefined), the Potency result was “inactive”.
